Screening data: PubChem, National Center for Advancing Translational Sciences (NCATS)
CHX counter: affects cycloheximide protein synthesis inhibition readout, counter-screen. cell reporter, cycloheximide protein synthesis inhibition counterscreen. max response, %. 300,000 compounds, 12% hits; in the data active = max response mostly above about 13%, no sharp cut-off; inactive = mostly below about 14%; also: read at 38.3 µM for the half of the compounds with a filed dose; 0% is about no effect
Pf growth 48h: P. falciparum growth inhibition at 48 hours (one generation) | P. falciparum luciferase growth in erythrocytes, 48 h | 310,000 compounds, 5.9% hits | Potency, µM (titrated, usually from 28.7 µM), for the others: at the top dose activity change, negative = inhibition, actives largely listed as inhibitors | AID 504832; also: potency is read from the fitted curve at half-maximal effect; % is scaled to controls: 0 for no effect and ±100 for the full control effect
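Growth was read as firefly luciferase luminescence after a 48 h, 37 C, 5% CO2 exposure of compounds to reporter-bearing P. falciparum cultures (0.1% parasitemia, 2% hematocrit final) in Albumax-supplemented RPMI 1640.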
SARS PLP yeast: SARS-CoV PLP inhibition in yeast; S. cerevisiae expressing SARS-CoV PLpro, growth rescue; Potency, µM (doses to about 32.9 µM), without a hit: top-dose activity, positive = growth rescue, most hits filed as activators; 330,000 compounds, 0.19% hits; AID 485353; calls by dose curve; also: potency is read from the fitted curve at half-maximal effect; 0% is about no effect; nearly all actives have a fitted effect of over 55% in size
NS1 inh: inhibitors of influenza NS1 protein function. 270,000 compounds, 0.4% hits. Potency, µM (highest dose often 46.1 µM), without a hit: at the top dose activity, positive = more growth; calls by dose curve; also: potency is read from the fitted curve at half-maximal effect; actives are rising curves; nearly all actives have a fitted effect of over 50% in size
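Compounds were scored for reversing the slow growth caused by influenza A NS1 in S. cerevisiae, measured by optical density at 600 nm. Assay medium contained 2% galactose at pH 6.0; NS1-free yeast of the same strain were the positive control.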
Shiga toxin inh: inhibitors of Shiga toxin in Vero cells. Vero cells, Shiga toxin protein synthesis inhibition reporter. inhibition, % at 38.7 µM. 290,000 compounds, 9.2% hits; in the data active = inhibition mostly above about 28%, no sharp cut-off; inactive = mostly below about 43%; also: 0% is about no effect
Pf growth 96h: inhibits malaria parasite growth, 96 h; 320,000 compounds, 6.9% hits; P. falciparum luciferase reporter growth, 96 h; Potency, µM (top dose mostly 28.7 µM), without a hit: at the top dose activity change, negative = inhibition, most hits filed as inhibitors; AID 504834; also: potency is read from the fitted curve at half-maximal effect; % is scaled to controls: 0 for no effect and ±100 for the full control effect
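Plates of compound plus infected erythrocytes (2% hematocrit, 0.05% parasitemia final) incubate 96 hours, 37 C, 5% CO2. Detection reagent added; reduced luminescence from the parasites' luciferase reporter flags inhibition.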
The depositor's hits bear a star; u = inconclusive; x = no result given. Only some compounds are listed: those with a hit (about 21% of all), similar ones and a draw of the others. Unless noted, calls follow the shape of the dose curve; as a rule, active = well fitted inhibition curve with a large enough effect; inconclusive = small, poorly fitted or top-dose-only effect, or another doubt; inactive = no such curve, though single readings can be large or run the other way.

SMILES | CHX counter | Pf growth 48h | SARS PLP yeast | NS1 inh | Shiga toxin inh | Pf growth 96h
CCCCC(=O)Nc1cnc(NC(=O)c2cccs2)cc1C | 31* | 95% | -4% | -18% | x | 9%
CCOc1ccc(CCNC(=O)CN2C(=O)NC(CCSC)C2=O)cc1OCC (stereo not drawn) | 1 | -12% | 2% | x | -16 | 6%
CCCN(CC1CC1)c1nc(N)c(C#N)c(CC#N)c1C#N | -1 | x | 12% | 1% | 23 | u
CCCc1cc(=O)oc2c(C)c(OCC(=O)Nc3cccnc3)ccc12 | -1 | 3.3µM* | -5% | -3% | 3 | 2.3µM*
Cc1[nH]c(C)c(S(=O)(=O)NCc2ccco2)c1C(=O)N1CCCCC1 | 2 | 14% | 4% | 5% | -6 | -27%
NC(=O)C1(N2CCCCC2)CCN(Cc2ccc(Br)cc2)CC1 | 26* | -10% | 0% | 1% | 13 | 4%
O=Cc1ccc(OC(=O)CCCCC(=O)Oc2ccc(C=O)cc2)cc1 | 5 | u | -6% | -65% | -10 | 0.0033µM*
C=CCCC(=O)N1CCCC(Cc2cccc(Cl)c2)(C(=O)OCC)C1 (stereo not drawn) | 9 | -28% | 3% | -25% | -35 | 12µM*
O=C(COc1ccccc1Cl)Nc1nnc(S(=O)(=O)N2CCCC2)s1 | -4 | 16% | -6% | -15% | -5 | 21%
CS(=O)(=O)N1CCc2cc(-c3csc(NCC4CCCO4)n3)ccc21 (stereo not drawn) | 1 | 9.3µM* | 2% | 17% | 11 | u
CC(=O)Oc1ccc(/C=C2/Oc3ccccc3C2=O)cc1 | 32* | 14% | 0% | -31% | 49* | 8%
CCOC(=O)C1(Cc2cccc(Cl)c2)CCCN(C(=O)CCOC)C1 (stereo not drawn) | 13* | -4% | -1% | 1% | 18 | 5%
CC1CC(C)(C)CC2(C1)NC(=O)N(CC(=O)OCc1ccc(Br)cc1)C2=O (stereo not drawn) | x | -9% | -5% | x | x | 31%
CC(C)N(Cc1nc(-c2ccccc2)no1)C(=O)c1ccc(Br)o1 | 11 | -6% | -7% | -23% | 20 | x
COc1cc(C2c3c(oc4ccccc4c3=O)C(=O)N2c2nccs2)ccc1O (stereo not drawn) | 1 | -3% | 0% | u | -4 | -7%
CC(=O)Nc1ccc(NC(=O)Oc2ccccc2)cc1 | 10 | -5% | -1% | 2% | -3 | u
O=C(CN1CCN(Cc2ccccc2Cl)C1=O)NCc1ccccn1 | -3 | 13% | 0% | 3% | -13 | -4%
Oc1ccc(Nc2nc(-c3ccccc3)nc3ccccc23)cc1 | -2 | -5% | -8% | 1% | -6 | -66%
CC(C)N(C(=O)c1ccccc1-c1ccccc1)C(C)C | 1 | u | -13% | -58% | -20 | x
COc1cccc(-c2csc(N3CCN(C(=O)Nc4ccccc4Cl)CC3)n2)c1 | 9.5* | 0% | -2% | 13% | 50 | 17%
Cc1ccccc1CN1CCN(CC(=O)NCc2ccc3c(c2)OCO3)C1=O | 11 | 1% | -11% | -26% | -15 | u
CCn1cc(S(=O)(=O)CC(=O)Nc2cccc(C)c2)c2ccccc21 | -2 | -5% | 1% | 0% | -5 | u
COc1ccc(/C(C)=N/N2CCCCC2)c(O)c1 | 12* | 28% | 1% | 4% | 29 | 18%
Brc1ccc(-c2nc(-c3cccnc3)no2)o1 | 69* | -34% | 8% | -77% | 111* | u
O=C(O)c1cc(NCc2cccs2)ccc1N1CCOCC1 | -4 | 18% | -1% | -6% | -7 | -17%
O=c1c(-c2ccc(O)cc2)coc2cc(O[C@@H]3O[C@H](CO)[C@@H](O)[C@H](O)[C@H]3O)cc(O)c12 | 27* | x | x | x | 61* | x
CCc1ccc(OC(=O)Nc2ccccc2)cc1 | 13* | 32% | -7% | -1% | 13 | 36%
COc1ccc(NS(=O)(=O)c2cccc(C(=O)N/N=C/c3cn(-c4ccccc4)nc3-c3ccc(OC)cc3)c2)cc1 | 9 | 2.3µM* | 0% | 1% | 5 | u
CC(c1ccccc1)n1cc(C(=O)NCc2ccncc2)nn1 (stereo not drawn) | -2 | -19% | -4% | -1% | -20 | 13%
